Measurements as given in PubChem BioAssay.
The source made the active and inactive calls. Unless noted, the rule behind the calls is not given here.

Experiments:
[1] = test system: Wnt5a (protein binding on small-molecule microarray); experiment: Wnt5a binders on small-molecule microarray, primary screen, biophysical, 635/667 nm fluorescence (AID 1142); settings: 635 nm fluorescence, higher = more signal;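 note: fluorescence read at 667 nm with signal to noise per printed feature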
[2] = cell viability in Huh7 cells, primary screen, cytotoxicity control for HCV replication inhibitor project, CellTiter-Glo luminescence, basal, 48 h (AID 1143); settings: Huh7 HCV replicon, higher = more signal, called active from +8 up or from −8 down;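 note: Huh7 hepatoma cells carrying a hepatitis C replication reporter with no stimulus; test concentration not given here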
[3] = P. aeruginosa biofilm formation inhibitors, primary screen, PAO1 strain, BacTiter-Glo luminescence, LB-PBS (AID 1144); settings: 12 h, higher = more signal
[4] = CREB reporter modulators without forskolin, primary screen, cell-based, PC12, CRE-LacZ reporter, unstimulated (AID 1145); settings: no forskolin, luminescence, 4.5 h, higher = more signal, called active from +8 up or from −8 down
[5] = CREB reporter modulators under forskolin, primary screen, cell-based, PC12, CRE-LacZ reporter, forskolin-stimulated (AID 1146); settings: luminescence, 4.5 h, higher = more signal, called active from +8 up or from −8 down;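 note: PC12 cells with 6xCRE LacZ reporter stimulated by forskolin 10 µM; beta-galactosidase reporter signal reflecting CREB driven transcription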
[6] = molecular target: Streptavidin (Streptomyces avidinii) (UniProt P22629); experiment: streptavidin binders on small-molecule microarray, primary screen, artefact control for SMM compound annotation, biophysical, 635/667 nm fluorescence (AID 1147); settings: streptavidin binding, higher = more signal;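 note: signal reflects streptavidin binding to arrayed compounds as a control protein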
Streptavidin (Streptomyces avidinii), sequence (P22629 whole entry, looked up): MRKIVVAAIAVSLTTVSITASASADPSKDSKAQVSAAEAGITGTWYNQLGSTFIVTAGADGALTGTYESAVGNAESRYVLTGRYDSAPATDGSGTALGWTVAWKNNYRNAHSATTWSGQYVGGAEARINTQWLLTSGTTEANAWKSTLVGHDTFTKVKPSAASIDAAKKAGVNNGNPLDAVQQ

[7] = small-molecule binders of probe aInhba, primary screen, biochemical, small-molecule microarray, 635/667 nm fluorescence (AID 1148); settings: higher = more signal;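 note: score merges 667nm spot fluorescence with signal-to-noise for antibody binding to printed compounds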
Torsin-1A (Homo sapiens) [8] = molecular target: Torsin-1A (Homo sapiens) (UniProt O14656); experiment: torsin A binders from cell lysate, primary screen, small-molecule microarray, wild-type, 635/667 nm (AID 1149); settings: COS7 hTOR1A-WT lysate, 635 nm fluorescence, higher = more signal
Torsin-1A (Homo sapiens), sequence (O14656 whole entry, looked up): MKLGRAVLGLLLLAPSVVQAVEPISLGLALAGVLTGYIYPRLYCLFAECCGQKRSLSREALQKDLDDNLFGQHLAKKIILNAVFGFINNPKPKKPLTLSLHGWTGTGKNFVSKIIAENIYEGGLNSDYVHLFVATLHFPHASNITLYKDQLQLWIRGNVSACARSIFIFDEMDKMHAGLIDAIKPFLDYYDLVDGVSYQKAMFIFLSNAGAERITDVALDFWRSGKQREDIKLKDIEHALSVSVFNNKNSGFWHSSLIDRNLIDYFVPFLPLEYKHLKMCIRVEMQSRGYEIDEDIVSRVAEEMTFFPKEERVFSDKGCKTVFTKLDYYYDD

Torsin-1A (Homo sapiens) [9] = molecular target: Torsin-1A (Homo sapiens) (UniProt O14656); experiment: small-molecule binders of mutant TOR1A in lysate, primary screen, cell lysate, small-molecule microarray, COS7 lysate, 635/667 nm fluorescence (AID 1150); settings: COS7 hTOR1A mutant lysate, 635 nm fluorescence, higher = more signal;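 note: score pools 667 nm emission and signal to noise measuring lysate protein binding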
[10] = test system: Sonic hedgehog protein (Shh); experiment: small-molecule binders of Shh protein, primary screen, biochemical, small-molecule microarray, 635/667 nm fluorescence (AID 1151); settings: small-molecule microarray binding, 635 nm fluorescence; higher = more signal;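 note: Shh protein binding to compounds spotted on small-molecule microarray slides; score combines spot fluorescence intensity with signal-to-noise across triplicate slides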
[11] = E. coli DRC41 culture turbidity changes, primary screen, E. coli filamentation inducer project, strain DRC41, OD650, 48 h (AID 1152);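 note: E. coli MC1000 strain DRC41 lacking acrAB efflux pump and sulA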; settings: E. coli DRC41 (acrAB sulA), higher = more signal, called active from +8 up or from −8 down
[12] = small-molecule binders of probe aLefty1, primary screen, biochemical, small-molecule microarray, 635/667 nm fluorescence (AID 1153); settings: higher = more signal;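 note: score merges spot fluorescence with signal-to-noise ratio from the scanned slide images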
[13] = PSAC antagonists in infected red cells, primary screen, cell-based, P. falciparum Indochina, OD700, 1 h (AID 1154); settings: P. falciparum Indochina infected RBC osmotic lysis, higher = more signal, called active from +8 up or from −8 down
[14] = PSAC antagonists in infected red cells, primary screen, cell-based, P. falciparum Indochina, OD700, 2 h (AID 1155);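 note: lysis reports solute entry through the parasite surface anion channel PSAC; channel blockers reduce lysis of infected cells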; settings: P. falciparum Indochina infected erythrocytes, osmotic lysis OD700; higher = more signal, called active from +8 up or from −8 down
[15] = osmotic lysis modulators in infected erythrocytes, primary screen, PSAC antagonist project, cell-based, P. falciparum Indochina, OD700, 3 h (AID 1156); settings: higher = more signal, called active from +8 up or from −8 down
[16] = PSAC antagonists in infected red cells, primary screen, cell-based, P. falciparum Indochina, OD700, 18 h (AID 1157); settings: P. falciparum Indochina infected erythrocytes, osmotic lysis OD700, 18 h; higher = more signal, called active from +8 up or from −8 down
[17] = modulators of S6 phosphorylation in cells, primary screen, cell-based, A549, cytoblot, luminescence, serum-stimulated (AID 1158); settings: A549 phospho-S6 cytoblot, 5 h, higher = more signal;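 note: serum-stimulated A549 lung adenocarcinoma cells; signal is phosphorylated S6 detected by cytoblot immunostaining with HRP secondary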
[18] = molecular target: NADPH oxidase 2 (Homo sapiens) (UniProt P04839); experiment: NOX2-dependent H2O2 signal modulators, primary screen, NOX inhibitor project, cell-based, HEK293-NOX2, PMA-stimulated, Amplex Red fluorescence (AID 1159); settings: 45 min, higher = more signal, called active from +8 up or from −8 down; note: test concentration not given here
NADPH oxidase 2 (Homo sapiens), sequence (P04839 whole entry, looked up): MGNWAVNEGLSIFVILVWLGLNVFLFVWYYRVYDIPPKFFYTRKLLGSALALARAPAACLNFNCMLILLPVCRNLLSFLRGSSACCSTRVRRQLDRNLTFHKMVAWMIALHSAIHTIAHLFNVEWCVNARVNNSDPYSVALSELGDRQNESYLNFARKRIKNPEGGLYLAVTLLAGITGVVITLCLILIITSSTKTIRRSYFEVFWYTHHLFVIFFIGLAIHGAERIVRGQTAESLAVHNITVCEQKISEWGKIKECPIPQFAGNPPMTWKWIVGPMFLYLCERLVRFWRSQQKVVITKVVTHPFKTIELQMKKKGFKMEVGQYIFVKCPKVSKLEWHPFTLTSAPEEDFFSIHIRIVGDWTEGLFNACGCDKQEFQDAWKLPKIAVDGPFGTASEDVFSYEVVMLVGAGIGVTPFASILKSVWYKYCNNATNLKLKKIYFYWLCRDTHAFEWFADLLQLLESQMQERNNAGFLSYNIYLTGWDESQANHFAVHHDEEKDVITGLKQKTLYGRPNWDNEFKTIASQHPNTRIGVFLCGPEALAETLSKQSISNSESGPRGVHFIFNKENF

[19] = molecular target: NADPH oxidase 4 (Homo sapiens) (UniProt Q9NPH5); experiment: NOX4-dependent H2O2 signal modulators, primary screen, NOX inhibitor project, cell-based, HEK293-NOX4, tetracycline-induced, Amplex Red fluorescence (AID 1160); settings: 45 min, higher = more signal, called active from +8 up or from −8 down
NADPH oxidase 4 (Homo sapiens), sequence (Q9NPH5 whole entry, looked up): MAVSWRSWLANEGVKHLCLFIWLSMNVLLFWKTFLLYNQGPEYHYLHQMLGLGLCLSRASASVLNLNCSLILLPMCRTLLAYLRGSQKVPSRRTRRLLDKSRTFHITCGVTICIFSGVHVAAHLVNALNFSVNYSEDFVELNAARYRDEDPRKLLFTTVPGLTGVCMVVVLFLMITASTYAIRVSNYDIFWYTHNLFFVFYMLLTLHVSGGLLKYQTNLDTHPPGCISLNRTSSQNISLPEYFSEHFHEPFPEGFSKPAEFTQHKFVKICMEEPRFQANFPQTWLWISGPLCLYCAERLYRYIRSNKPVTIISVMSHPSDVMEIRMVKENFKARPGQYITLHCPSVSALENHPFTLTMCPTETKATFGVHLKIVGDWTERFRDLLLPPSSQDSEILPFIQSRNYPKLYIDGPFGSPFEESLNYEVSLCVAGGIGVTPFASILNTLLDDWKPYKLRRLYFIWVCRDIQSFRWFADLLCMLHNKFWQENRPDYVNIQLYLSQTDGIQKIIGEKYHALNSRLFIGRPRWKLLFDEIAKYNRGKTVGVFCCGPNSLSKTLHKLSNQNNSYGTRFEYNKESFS

[20] = molecular target: NADPH oxidase 5 (Homo sapiens) (UniProt Q96PH1); experiment: NOX5-dependent H2O2 signal modulators, primary screen, NOX inhibitor project, cell-based, HEK293-NOX5, Amplex Red fluorescence (AID 1161); settings: HEK293-NOX5, ionomycin, 45 min, higher = more signal
NADPH oxidase 5 (Homo sapiens), sequence (Q96PH1 whole entry, looked up): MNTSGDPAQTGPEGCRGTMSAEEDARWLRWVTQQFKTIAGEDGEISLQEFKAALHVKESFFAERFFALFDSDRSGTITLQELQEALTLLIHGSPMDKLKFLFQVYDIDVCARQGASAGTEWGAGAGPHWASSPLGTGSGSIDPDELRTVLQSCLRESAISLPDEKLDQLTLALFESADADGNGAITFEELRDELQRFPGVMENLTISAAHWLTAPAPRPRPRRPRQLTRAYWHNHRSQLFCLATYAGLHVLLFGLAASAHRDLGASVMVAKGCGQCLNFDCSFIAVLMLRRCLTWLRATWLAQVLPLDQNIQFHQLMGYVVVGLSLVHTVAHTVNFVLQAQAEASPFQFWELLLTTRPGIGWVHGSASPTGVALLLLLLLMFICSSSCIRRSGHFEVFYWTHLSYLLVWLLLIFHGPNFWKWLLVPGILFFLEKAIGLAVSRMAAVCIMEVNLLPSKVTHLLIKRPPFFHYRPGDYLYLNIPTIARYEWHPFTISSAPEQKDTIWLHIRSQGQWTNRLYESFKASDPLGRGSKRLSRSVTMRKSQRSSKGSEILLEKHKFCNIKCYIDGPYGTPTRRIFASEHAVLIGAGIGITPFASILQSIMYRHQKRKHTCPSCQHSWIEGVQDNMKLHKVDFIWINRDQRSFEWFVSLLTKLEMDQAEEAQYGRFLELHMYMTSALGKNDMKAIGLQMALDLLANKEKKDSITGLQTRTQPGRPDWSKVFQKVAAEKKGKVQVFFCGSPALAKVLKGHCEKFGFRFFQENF

Row | SMILES | composite z-score [1] | z-score [2] | z-score [3] | z-score [4] | z-score [5] | composite z-score [6] | composite z-score [7] | composite z-score (Torsin-1A (Homo sapiens) [8]) | composite z-score (Torsin-1A (Homo sapiens) [9]) | composite z-score [10] | z-score [11] | composite z-score [12] | z-score [13] | z-score [14] | z-score [15] | z-score [16] | z-score [17] | z-score [18] | z-score [19] | z-score [20]
1 | C=CC[C@]1(C(=O)O)N=C(c2ccc(OCCCO)cc2)O[C@H]1c1ccccc1CN=[N+]=[N-] | 0.0194 | 0.101 (inactive) | 0.874 (inactive) | 0.274 (inactive) | -0.0119 (inactive) | -0.0336 | -0.108 | 0.0499 | 0.416 | -0.0799 | 0.0533 (inactive) | 0.0425 | 13.7 (active) | 1.93 (inactive) | -0.055 (inactive) | 0.665 (inactive) | -0.0651 | 0.324 (inactive) | 1.03 (inactive) | 1.58
2 | COC(=O)[C@@]1(Cc2ccc(F)cc2)[C@H]2c3cc(C(=O)N(C)C)n(Cc4ccccn4)c3C[C@H]2CN1C(=O)c1ccccc1 | -0.0131 | -1.17 (inactive) | -0.75 (inactive) | -0.947 (inactive) | 0.431 (inactive) | 0.751 | 0.349 | 1.17 | 1.05 | -0.285 | -1.37 (inactive) | 1.13 | 0.755 (inactive) | -0.692 (inactive) | 0.336 (inactive) | -1.68 (inactive) | 0.388 | 0.467 (inactive) | 1.2 (inactive) | -2.82
3 | [N-]=[N+]=Nc1ccccc1C[C@]1(C(=O)N2CCCCC2)N=C(c2ccc(OCCCO)cc2)O[C@H]1c1ccccc1N=[N+]=[N-] | 0.316 | -3.99 (inactive) | -0.546 (inactive) | 0.722 (inactive) | -1.69 (inactive) | 1.04 | 0.622 | 0.656 | 0.951 | 0.364 | -0.866 (inactive) | 0.568 | 30.1 (active) | 28.3 (active) | 2.73 (inactive) | 7.18 (inactive) | -0.359 | -2.39 (inactive) | 0.341 (inactive) | -1.08
4 | CC(C)(C)OC(=O)CC[C@@]1(C(=O)N2CCOCC2)N=C(c2ccc(OCCCO)cc2)O[C@@H]1c1ccccc1N=[N+]=[N-] | 1.23 | -1.61 (inactive) | 0.321 (inactive) | 0.0686 (inactive) | -0.713 (inactive) | 1.93 | 0.27 | 0.802 | 1.11 | 0.535 | 1.96 (inactive) | 0.394 | 30.9 (active) | 28.1 (active) | 1.09 (inactive) | 7.36 (inactive) | -0.242 | -3.49 (inactive) | 0.71 (inactive) | -2.04
5 | C=CCC(OC(C)=O)[C@@H]1[C@@H](N(Cc2cc3ccccc3o2)C(=O)c2cccc3ccccc23)c2cc(OCCCO)ccc2N1C(=O)Cc1ccc(OC)cc1 (stereo not given in full) | 0.235 | -1.1 (inactive) | 0.0686 (inactive) | 0.279 (inactive) | 0.496 (inactive) | -0.0552 | -0.0804 | 0.175 | 0.138 | 1.16 | -0.901 (inactive) | -0.195 | 1.7 (inactive) | 0.923 (inactive) | 1.66 (inactive) | 0.629 (inactive) | 0.907 | -1.79 (inactive) | -0.428 (inactive) | -1.57
6 | O=C1O[C@@H](c2ccccc2)[C@@H](c2ccccc2)N2[C@@H](c3ccc(O)cc3)[C@]3(C(=O)Nc4ccc(C#CCCO)cc43)[C@@H](C(=O)N3CCCCCCC3)[C@H]12 | 0.409 | -0.915 (inactive) | -0.547 (inactive) | -0.114 (inactive) | -0.394 (inactive) | 1.55 | 1.46 | 1.37 | 1 | 0.887 | -0.681 (inactive) | 2.4 | 1.27 (inactive) | 0.654 (inactive) | -0.69 (inactive) | 0.541 (inactive) | -0.364 | 1.15 (inactive) | 0.277 (inactive) | 1.47
7 | COc1ccc(C(=O)Nc2cccc(CN3C(=O)[C@@]4(O[C@@H](CCn5cc([C@H](O)c6ccccc6)nn5)[C@H]([Si](C)(C)c5ccc(OC)cc5)[C@H]4C)c4ccccc43)c2)cc1 | 0.417 | -6.59 (inactive) | -0.301 (inactive) | 0.833 (inactive) | 0.834 (inactive) | 0.0185 | 0.0714 | -0.12 | 0.377 | 1.89 | -0.677 (inactive) | 0.379 | 4.91 (inactive) | 0.715 (inactive) | 0.618 (inactive) | 1.04 (inactive) | 0.858 | -0.492 (inactive) | 0.663 (inactive) | 2.23
8 | CC(C)(C)OC(=O)CC[C@@]1(C(N)=O)N=C(c2ccc(OCCCO)cc2)O[C@@H]1c1ccccc1N=[N+]=[N-] | 0.672 | -0.858 (inactive) | 0.61 (inactive) | 0.204 (inactive) | -0.208 (inactive) | 1.12 | -0.0695 | 2.08 | 1.31 | -0.179 | 1.3 (inactive) | 0.224 | 30.8 (active) | 31.3 (active) | 2.05 (inactive) | 2.73 (inactive) | -0.207 | 1.57 (inactive) | -0.154 (inactive) | -1.44
9 | [N-]=[N+]=Nc1ccccc1[C@H]1OC(c2ccc(OCCCO)cc2)=N[C@@]1(CCS(=O)(=O)c1ccccc1)C(=O)N1CCOCC1 | 1.48 | -2.5 (inactive) | 0.385 (inactive) | 0.937 (inactive) | 0.28 (inactive) | 0.877 | 0.496 | 0.35 | 0.923 | 0.836 | 0.399 (inactive) | 1.48 | 31 (active) | 23.6 (active) | 1.88 (inactive) | 4.6 (inactive) | 0.211 | 0.404 (inactive) | 1.56 (inactive) | 1.36
